Bioassay records as filed in PubChem BioAssay.
TRHR PAM = TRH receptor (human) allosteric enhancement; hit rate 0.66% among 360,000; P34981; enhancement, % at 2 µM; TRHR cells, fluo-8 calcium fluorescence, EC20 TRH enhancement; in the data active means enhancement above about 30%
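Enhancer read-out: after compound pinning and an initial kinetic agonist-mode read, an EC20 of TRH (10 nM final) was injected and fluo-8 calcium signal (Ex 480/Em 530) followed at 1 s/cycle for 100 cycles in TRHR-expressing cells.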
D1 antag = blocks dopamine activation of the human D1 receptor. P21728. HEK293 TREx D1 cells, calcium flux, dopamine EC80; stronger effect = lower value. activity change, negative = inhibition, % at 10 µM. hit rate 3.2% among 360,000; in the data active means activity change below about -30%
Target sequence (P21728 whole entry, looked up): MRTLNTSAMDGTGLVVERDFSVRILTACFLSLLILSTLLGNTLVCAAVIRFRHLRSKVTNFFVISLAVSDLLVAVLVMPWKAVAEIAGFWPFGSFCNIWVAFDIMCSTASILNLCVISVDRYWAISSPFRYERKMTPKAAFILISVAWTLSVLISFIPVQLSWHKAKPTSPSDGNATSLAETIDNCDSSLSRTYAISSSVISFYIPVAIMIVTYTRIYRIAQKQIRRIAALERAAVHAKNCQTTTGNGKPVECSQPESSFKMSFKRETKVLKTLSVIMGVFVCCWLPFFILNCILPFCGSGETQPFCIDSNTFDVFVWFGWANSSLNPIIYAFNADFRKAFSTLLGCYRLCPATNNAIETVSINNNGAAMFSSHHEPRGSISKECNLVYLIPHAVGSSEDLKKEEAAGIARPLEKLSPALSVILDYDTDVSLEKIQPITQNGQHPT
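Kinetic fluorescence of a calcium dye serves as the read-out. D1-expressing Hek293 Trex cells, induced overnight at 30 C, are exposed to compound for 180 s before an EC80 dopamine addition, then read 180 s further.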
D1 PAM = potentiators of human D1 dopamine receptor; P21728; HEK293 TREx D1 cells, calcium flux, dopamine EC20 potentiation; potentiation, % at 10 µM; hit rate 0.036% among 360,000; AID 504651; in the data active means potentiation above about 30%
D1 ag = agonists of human D1 dopamine receptor; HEK293 T-REx D1 cells, calcium flux, agonist mode; activation, % at 2 µM; hit rate 1% among 360,000
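Tetracycline-induced HEK293 TREx D1 cells, force-coupled to calcium signalling, were dye-loaded with a no-wash calcium kit. Compound was pin-added after a 10 s baseline. Fluorescence was read kinetically at 1 cycle/s for 180 s, with calcium rises flagged as agonism.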
TRHR ag = agonists of human TRH receptor; P34981; TRHR cells, calcium flux fluo-8, FDSS agonist mode; activation, % at 2 µM; hit rate 0.18% among 360,000
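Read-out: compound-evoked intracellular calcium rise in TRHR cells, fluo-8 dye, kinetic FDSS fluorescence at 1 s/cycle following a 10-cycle baseline. Cells cultured overnight before dye loading (30 min–1.5 h, RT).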
Hits are given with their value; . = inactive; / = no result shown; ! = not active in a repeat. Rows were chosen to be rich in hits. Some 4.7% of all compounds tested hit in one or more screens of this group. Unless noted, no stated cut-off is given here; in the data, active means activation above about 30%; inactive means the rest.

SMILES | TRHR PAM | D1 antag | D1 PAM | D1 ag | TRHR ag
Cc1cc(C)c2c(=O)[nH]c(SCC(=O)Nc3ccc(N(C)C)cc3)nc2n1 | . | -35.2 | . | . | .
CCCCCN(C(=O)COC(=O)c1ccc(C)cc1)c1c(N)n(CCCC)c(=O)[nH]c1=O | . | -35 | . | . | .
N#Cc1nc(Nc2ccc(C(F)(F)F)cc2)nc(NC2CCCC2)n1 | . | . | . | . | .
Cn1c(=O)n(CC(=O)O)c(=O)c2c1nc1n2CCS1 | 40! | . | . | . | .
CCOc1ccc(C(=O)N2CCc3ccccc32)cc1 | . | . | . | . | .
Cc1ccccc1-n1nnnc1SCc1csc(-c2ccccc2)n1 | . | -35 | . | . | .
CC1=C(C(=O)OCc2ccccc2)C(c2cccc3ccccc23)NC(=O)N1CCCC(=O)O (stereo not drawn) | . | -39 | . | . | .
Cn1c2ccccc2c2cnn(CC(=O)NCCCN3CCN(c4ccccc4F)CC3)c(=O)c21 | . | -63 | . | . | .
CSC(=Nc1cccc(C)c1)NC#N | . | . | . | . | .
CNS(=O)(=O)c1cccc(C(=O)NCC(c2ccco2)N(C)C)c1 (stereo not drawn) | . | -35 | . | . | .
CCCCOc1ccc(S(=O)(=O)N2CCN(c3ccccc3OCC)CC2)cc1 | 32 | . | . | . | .
COc1ccc(NS(=O)(=O)c2ccc(NC(=O)C3CCCO3)cc2)cc1 (stereo not drawn) | . | . | . | . | .
CCC(C)[C@@H](C(=O)N1CCNCC1)n1cc(CCCN=C(N)N)nn1 (stereo partly drawn) | . | . | . | . | .
COc1ccc(NC(=O)CC2Oc3ccccc3NC2=O)cc1 (stereo not drawn) | . | -40 | . | . | .
COc1cccc(/C=N/N2CCOCC2)c1O | . | . | . | . | .
O=C(Nc1nnc(-c2ccccc2)o1)c1nc2ccccc2s1 | . | . | . | 164.3 | 31.2
CCOC(=O)C1(Cc2cccc(OC)c2)CCN(Cc2ccc3c(c2)OCCO3)CC1 | . | . | . | . | .
CC(=O)c1cccc(NC(=O)NC2CCCc3ccccc32)c1 (stereo not drawn) | . | . | . | . | .
COCc1cc(CN2CCN(CCCc3ccccc3)C(CCO)C2)ccc1OC (stereo not drawn) | . | . | . | . | .
CC1=C(C(=O)OCc2ccccc2)C(c2ccc(Cl)cc2Cl)NC(=O)N1CCCCCC(=O)O (stereo not drawn) | . | . | . | . | .
CC1CCCCN1CCNC(=O)C1CCN(S(=O)(=O)c2cccc3cccnc23)CC1 (stereo not drawn) | 31.4 | . | . | . | .
CC(CCc1ccc(O)cc1)NCc1ccc(Br)cc1 (stereo not drawn) | . | . | . | 31 | .
Cc1ccc(NC(=O)C(=O)NCCCN2CCOCC2)cc1C | . | . | . | . | .
CCN(CC(=O)NCCc1ccccc1)S(=O)(=O)c1ccc(Br)cc1 | . | -37 | . | . | .
O=S(=O)(c1ccccc1)N1CCc2ccccc2C1 | . | . | . | . | .
SMILES | TRHR PAM | D1 antag | D1 PAM | D1 ag | TRHR ag
Cc1cc(C)c(NC(=O)C(=O)NCC(c2cccnc2)N2CCN(c3ccccc3F)CC2)c(C)c1 (stereo not drawn) | . | . | . | . | .
CCc1nn(CC(=O)NCCCc2ccccc2)c(=O)c2cc3ccccc3n12 | . | . | . | . | .
CCN(CCNC(=O)C1CCN(S(=O)(=O)c2cccc3cccnc23)CC1)c1ccccc1 | 36.6 | . | . | . | .
CCc1ccc(NC(=O)CSc2nc3ccccc3c(=O)n2CCCC(=O)NCCCN2CCOCC2)cc1 | . | . | . | . | .
COc1ccc(NC(=O)c2ccc(NC3CC(=O)N(c4ccc(C)cc4C)C3=O)cc2)cc1 (stereo not drawn) | . | -31 | . | . | .
O=S(=O)(c1ccc2c(c1)C(O)c1ccccc1CC2)C(F)(F)F (stereo not drawn) | . | . | . | . | .
CC(=O)N1CCc2cc(Br)cc(S(=O)(=O)NCCc3ccc(Cl)cc3)c21 | . | . | . | . | .
Cc1cc(C)cc(S(=O)(=O)Nc2cccc(-c3ccc(N4CCOCC4)nn3)c2)c1 | . | . | . | . | .
CN(Cc1cccs1)C(=O)C1CC(=O)N(Cc2ccccc2)C1 (stereo not drawn) | . | -54 | . | . | .
Clc1ccc(Nc2c(-c3ccccc3Cl)nc3ccc(Cl)cn23)cc1 | . | -40.7 | . | . | .
